Data on one compound can be found in PubChem BioAssay AID651915 (Vanderbilt Specialized Chemistry Center, 2012).

For the experiment, the target named is Histone deacetylase 5 (Homo sapiens) (UniProt Q9UQL6). The experiment is described as follows: HDAC5 deacetylase inhibition, profiling panel, selectivity assay for E-cadherin restoration project, biochemical, human (AID 651915). The note with it: recombinant HDAC5, fluorogenic class2a substrate; series mostly up to 10 µM.

Structures are written as SMILES. Calls of active or inactive are those of the source. How the calls were made is not given here.

Sequence of Histone deacetylase 5 (Homo sapiens) (Q9UQL6 whole entry, looked up): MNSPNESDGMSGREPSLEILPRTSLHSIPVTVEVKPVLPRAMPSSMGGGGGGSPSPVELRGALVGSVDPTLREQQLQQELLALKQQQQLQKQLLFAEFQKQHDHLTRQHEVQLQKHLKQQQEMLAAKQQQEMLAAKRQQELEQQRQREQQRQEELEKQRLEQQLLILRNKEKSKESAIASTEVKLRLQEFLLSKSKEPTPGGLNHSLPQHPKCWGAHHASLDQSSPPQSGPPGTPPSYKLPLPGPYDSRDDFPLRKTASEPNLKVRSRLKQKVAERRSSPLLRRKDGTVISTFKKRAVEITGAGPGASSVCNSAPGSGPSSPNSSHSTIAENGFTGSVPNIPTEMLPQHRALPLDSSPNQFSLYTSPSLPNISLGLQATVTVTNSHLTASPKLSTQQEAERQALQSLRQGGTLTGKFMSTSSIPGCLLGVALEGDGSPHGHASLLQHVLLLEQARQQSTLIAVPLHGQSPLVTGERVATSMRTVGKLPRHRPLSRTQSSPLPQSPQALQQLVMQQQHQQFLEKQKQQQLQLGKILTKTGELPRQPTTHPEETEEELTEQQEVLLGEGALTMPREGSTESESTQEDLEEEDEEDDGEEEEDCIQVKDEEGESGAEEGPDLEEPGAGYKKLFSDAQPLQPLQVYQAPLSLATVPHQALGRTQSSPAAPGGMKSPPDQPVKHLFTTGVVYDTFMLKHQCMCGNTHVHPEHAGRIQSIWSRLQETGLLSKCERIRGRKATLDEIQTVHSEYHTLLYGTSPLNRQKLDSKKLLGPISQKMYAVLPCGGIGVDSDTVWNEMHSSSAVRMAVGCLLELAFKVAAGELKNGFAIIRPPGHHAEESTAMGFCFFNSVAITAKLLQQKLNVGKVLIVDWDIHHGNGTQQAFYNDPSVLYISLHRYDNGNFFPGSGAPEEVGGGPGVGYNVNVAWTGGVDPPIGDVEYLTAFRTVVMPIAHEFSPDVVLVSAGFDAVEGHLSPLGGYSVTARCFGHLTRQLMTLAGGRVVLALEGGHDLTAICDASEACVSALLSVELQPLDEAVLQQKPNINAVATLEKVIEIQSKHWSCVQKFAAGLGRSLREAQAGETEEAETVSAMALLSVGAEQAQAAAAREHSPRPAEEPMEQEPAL

`O=C(NCCCNC(=O)c1ccc[nH]c1=O)c1cc(-c2ccccc2)on1`: the outcome was inactive.
